Source: PubChem BioAssay (several laboratories)
BH1578 lux ind – inducers of Vibrio cholerae quorum light production without autoinducers, primary screen, BH1578 luxS cqsA deficient, single point. activation, % at 18.7 µM. AID 588436, 2011. actives 0.16% (n = 350,000). V. cholerae BH1578 lux reporter, luminescence, 6 h; in the data active = activation mostly above about 9.7%, no sharp cut-off; inconclusive = no clear call, values can overlap the other calls; inactive = mostly below about 3.7%
BoNT F protease – BoNT/F light chain protease inhibitors, primary screen, biochemical, flow cytometry, MLPCN library | actives 0.22% (n = 360,000) | inhibition, % at 10 µM | Multiplex microsphere protease cleavage assay; in the data active = inhibition above about 35%, passing the limit was not always enough; inconclusive = no clear call, values can overlap the other calls
Anthrax LF inh2 – Bacillus anthracis LF protease inhibitors, primary screen, biochemical, multiplex microsphere, MLPCN library; Lethal factor (Bacillus anthracis), P15917; multiplex microsphere protease cleavage assay; inhibition, % at 10 µM; actives 0.12% (n = 360,000)
Target sequence (P15917 whole entry, looked up): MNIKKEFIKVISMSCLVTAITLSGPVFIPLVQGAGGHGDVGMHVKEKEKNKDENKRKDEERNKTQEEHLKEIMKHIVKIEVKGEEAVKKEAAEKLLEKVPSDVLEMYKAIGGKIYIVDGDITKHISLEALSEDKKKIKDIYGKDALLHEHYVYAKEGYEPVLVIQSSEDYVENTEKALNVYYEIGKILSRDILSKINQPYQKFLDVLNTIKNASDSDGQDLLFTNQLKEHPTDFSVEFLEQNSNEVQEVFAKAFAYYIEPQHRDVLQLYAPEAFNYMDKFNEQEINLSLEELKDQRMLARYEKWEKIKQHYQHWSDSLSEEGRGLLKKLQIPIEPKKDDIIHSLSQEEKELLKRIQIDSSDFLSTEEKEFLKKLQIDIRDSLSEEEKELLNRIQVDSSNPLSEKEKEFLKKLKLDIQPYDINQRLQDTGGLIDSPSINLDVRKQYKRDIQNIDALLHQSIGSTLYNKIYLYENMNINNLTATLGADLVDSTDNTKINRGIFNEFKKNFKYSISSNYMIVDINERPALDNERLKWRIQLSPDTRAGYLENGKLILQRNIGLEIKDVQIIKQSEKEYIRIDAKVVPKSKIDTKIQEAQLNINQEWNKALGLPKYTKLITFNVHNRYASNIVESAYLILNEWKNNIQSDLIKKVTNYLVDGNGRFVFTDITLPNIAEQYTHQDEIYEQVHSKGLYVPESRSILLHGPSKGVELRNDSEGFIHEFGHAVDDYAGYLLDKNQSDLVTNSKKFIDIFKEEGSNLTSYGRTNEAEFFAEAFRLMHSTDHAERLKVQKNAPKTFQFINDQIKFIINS
Bead autofluor – compound fluorescence in toxin protease inhibitor counterscreen. actives 3.1% (n = 360,000). fluorescence intensity (concentration not given with the values). AID 624483. compound autofluorescence counterscreen, microsphere flow cytometry; stronger effect = higher value; in the data active = fluorescence intensity above about 16000; inconclusive = no clear call, values can overlap the other calls
BoNT-A LC inh2 – BoNT/A light chain protease inhibitors, primary screen, biochemical, flow cytometry, MLPCN library; inhibition, % at 10 µM; actives 0.17% (n = 360,000); multiplex microsphere protease substrate cleavage; AID 588499, 2011; Botulinum neurotoxin type A light chain protease (Clostridium botulinum A str. ATCC 3502)
BJeLR viability – MLPCN primary cell-based screen for lethality selective to Ras in HRASV12 cells; BJeLR (HRASV12) viability, CellTiter-Glo ATP luminescence, 48 h; inhibition, % (concentration not given with the values); actives 0.17% (n = 300,000); AID 1554, 2009; in the data active = inhibition above about 50%; inconclusive = no clear call, values can overlap the other calls
Numbers stand for hits; – = inactive; ? = inconclusive; · = no result given. Only some compounds are listed: those with a hit (about 3.7% of all), similar ones and a draw of the others. Rule as the data show it, unless noted: active = inhibition above about 30%; inconclusive = no clear call, values can overlap the other calls; inactive = below that.

SMILES	BH1578 lux ind	BoNT F protease	Anthrax LF inh2	Bead autofluor	BoNT-A LC inh2	BJeLR viability
CCCCCCC(=O)Nc1ccc(C(=O)N2CCCC2)cc1	–	–	–	–	–	–
CCn1nnnc1NCc1ccc(Cl)cc1	–	–	–	–	–	–
CCOC(=O)CN(C(=O)CSc1nnc(-c2ccc(OC)c(OC)c2)o1)c1ccccc1	–	–	–	20211	?	–
Nc1nc(=O)n(C2CCC(CO)O2)cc1F (configuration not stated)	·	–	–	–	–	·
CCOC(=O)[C@]12CCC=C1N(Cc1cccc3ccccc13)C(=O)[C@H](CC(=O)NCCCN1CCCC1=O)C2	·	–	–	–	–	·
CC1(C(=O)NC2CCCCCCC2)CCC(=O)N1Cc1cccs1 (configuration not stated)	–	–	–	16346	–	–
CNc1cc(-c2cccc(OC)c2F)nc2ccnn12	–	–	–	–	–	·
Cc1cc2n(n1)C(c1ccc3c(c1)OCO3)Nc1ccccc1-2 (configuration not stated)	–	–	–	21039	–	–
COCCCN1C(=O)C(CC(=O)NC2CC2)CC(C(=O)N2CCOCC2)=C1C (configuration not stated)	·	–	–	–	–	·
CCN(CC)C(=O)C1=C(C)N(CCC2=CCCCC2)C(=O)C(CC(=O)NC2CCCC2)C1 (configuration not stated)	–	–	–	–	–	·
CCn1cc(C(=O)NCCN(C)CCc2ccccc2)c(=O)c2cc(S(=O)(=O)N(C)C)ccc21	–	–	–	22712	–	–
OC(c1ccccn1)C(O)c1ccccn1 (configuration not stated)	–	–	–	–	–	·
CCn1cc(C(=O)c2ccccc2)c2ccccc21	–	–	–	22254	?	–
O=C(O)C1C(c2ccccc2)C(C(=O)OCc2ccco2)C1c1ccccc1 (configuration not stated)	–	–	–	23151	–	–
O=C(Nc1cccc(C(F)(F)F)c1)c1cc2c(=O)c3ccccc3oc2nc1C(F)(F)F	–	–	–	23568	?	–
CCCC/C(O)=C1\C(=O)CC(C)(C)CC1=Nc1ccccc1OC	–	–	–	20312	–	–
CCC1Oc2ccc(C)cc2N(Cc2cccc(C)c2)C1=O (configuration not stated)	–	–	–	17288	?	–
O=C(Nc1ccc(Oc2cccnc2)cc1)c1ccc([N+](=O)[O-])cc1	–	–	–	–	–	–
O=C1CCCN1C1CCN(Cc2ccccc2)S(=O)(=O)N1 (configuration not stated)	·	–	–	–	–	·
COc1ccccc1N1CCN(CCN2C(=O)CC(=C3c4ccccc4-c4ccccc43)C2=O)CC1	·	·	·	·	·	–
CCCCN1C(=O)C(CC(=O)NCc2cccc3ccccc23)CC(C(=O)N(C(C)C)C(C)C)=C1C (configuration not stated)	·	–	–	–	–	·
CN1/C(=C/C2CC(=O)N(c3cccc4ccccc34)C2=O)C(C)(C)c2ccccc21 (configuration not stated)	–	–	–	20679	–	–
CCCCCCOc1cccc(N)c1	–	–	–	22320	–	–
Cc1noc(NS(=O)(=O)c2ccc(NC(=O)c3cnc4n(c3=O)CCS4)cc2)c1C	–	–	–	21016	–	–
Nc1nonc1-c1noc(-c2ccccc2)n1	–	–	–	20869	–	–
SMILES	BH1578 lux ind	BoNT F protease	Anthrax LF inh2	Bead autofluor	BoNT-A LC inh2	BJeLR viability
CCOC(=O)c1sc2nc(CC(=O)OC)nc(NCc3ccc(F)cc3)c2c1C	–	–	–	16799	–	–
O=C(O)c1cccc2cccc(-c3c4ccc(=O)c(O)c-4oc4c(O)c(O)ccc34)c12	–	–	–	–	–	·
Cc1[nH]c(=O)c(C#N)c2c1CCCC2	–	–	–	22068	–	–
CC1CCCCC1NC(=O)c1cn(C)c2ccc(S(=O)(=O)N3CCCC3)cc2c1=O (configuration not stated)	–	–	–	20217	?	–
Cc1nc(N)nc(N)c1/C=C/C(C)(C)c1ccc(Cl)cc1	–	–	–	–	–	69
CCCc1ccc(/C=C2\C(=O)c3ccccc3C(O)=C2C(=O)OCC)cc1	·	·	·	·	·	–
CCCn1c(SCC(=O)Nc2nnc(C(C)C)s2)nc2c1c(=O)n(C)c(=O)n2C	–	–	–	–	–	–
COc1ccccc1/C=C/C(=O)c1ccc(Cl)cc1	–	–	–	24068	–	–
Cc1nn(C)cc1/C=C/C(=O)c1cccs1	–	–	–	–	–	–
O=C(CCC1CCCC1)N1CCN(S(=O)(=O)Cc2ccccc2)CC1	–	–	–	–	–	–
CC(C)(C)Nc1nc(SCc2ccccc2)nc(N2CCOCC2)n1	–	–	–	23358	?	–
Cn1c(/C=C(\C#N)C(N)=S)ccc1-c1ccc(Br)cc1	–	–	32	–	33	·
CC(C)S(=O)(=O)N1CCCC(c2cc(C(=O)Nc3ccc(F)c(Cl)c3)no2)C1 (configuration not stated)	–	–	–	–	–	·
CCCCN(C)C(=O)c1oc2ccc(S(=O)(=O)N3CCCCCC3)cc2c1C	–	–	–	23104	–	–
CC1(C(=O)Nc2ccc3c(c2)OCCO3)CCN1C(=O)Cc1ccc(-c2ccccc2)cc1 (configuration not stated)	–	–	–	–	–	·
CCN1C(=O)c2c(C)nc3ccccc3c2C1=O	–	–	–	20844	–	–
CC(C)CCn1c(=O)[nH]c2ccccc21	–	–	–	–	–	–
Cc1cccc(C)c1NC(=O)C1(NC(=O)C2CCCN2C(=O)OC(C)(C)C)CCCCC1 (configuration not stated)	–	–	–	21811	–	–
CC(=O)N(C)c1ccc(NS(=O)(=O)Cc2ccccc2)cc1	–	–	–	22151	?	–
COc1ccccc1/C=C/C(=O)c1ccccc1	–	?	–	–	–	–
Cn1c(=O)c2cc(NC(=O)NCc3ccccc3)ccc2n1Cc1cccc(C(F)(F)F)c1	–	–	–	–	–	·
COc1ccccc1-c1csc(C(C)(O)c2ccccc2)n1 (configuration not stated)	–	–	–	–	–	·
CC1=C(C(=O)N(C)C)CC(CC(=O)NCc2cccs2)C(=O)N1Cc1ccc(C(C)(C)C)cc1 (configuration not stated)	·	–	–	–	–	·
CCOC(=O)N1CCN(C(=O)c2oc3ccc(S(=O)(=O)N4CCCCC4)cc3c2C)CC1	–	–	–	18639	–	–
